# Measurements reported in PubChem BioAssay AID1159580 (chemical genetic matrix, 2015).
# Hit rate of the full screen: of about 5,500 compounds, about 2,000 (36%) were called active. Not shown: some 18% with an inconclusive outcome. Some of the results follow. A number with no mark means an inactive call. No stated cut-off is given here; in the data, active means normalized growth mostly below about 0.91 (no sharp cut-off); inconclusive means no clear call, values can overlap the other calls; inactive means mostly above about 0.92.
# Test: chemical genetic growth profiling, strain panel (AID 1159580);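 further: tested at 20 µM; growth read once vehicle control cultures reached saturation at 30 °C; 1 = growth at the plate median or of vehicle wells; lower values mean less growth of the strain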
# Settings: growth OD
structure (smiles),measurement,setting,value
COc1cc2c(cc1OC)C1C(=O)c3c(cc4c(c3O)C=CC(C)(C)O4)OC1CO2 (configuration not stated),normalized growth,"S. cerevisiae deletion strains, locus YBR021W, strain FUR4, hits give low values",1
same,normalized growth,"S. cerevisiae deletion strains, locus YBR229C, strain ROT2, hits give low values",1.02
same,normalized growth,"S. cerevisiae deletion strains, locus YCL029C, strain bik1, hits give low values",1.03
same,normalized growth,"S. cerevisiae deletion strains, locus YDL035C, strain GPR1, hits give low values",1.03
same,normalized growth,"S. cerevisiae deletion strains, locus YDL074C, strain BRE1, hits give low values",1.13
same,normalized growth,"S. cerevisiae deletion strains, locus YDL101C, strain DUN1, hits give low values",1.01
same,normalized growth,"S. cerevisiae deletion strains, locus YDL134C, strain PPH21, hits give low values",1
same,normalized growth,"S. cerevisiae deletion strains, locus YDL185W, strain tfp1, hits give low values",1.02
same,normalized growth,"S. cerevisiae deletion strains, locus YDL192W, strain arf1, hits give low values",0.996
same,normalized growth,"S. cerevisiae deletion strains, locus YDR101C, strain arx1, hits give low values",0.99
same,normalized growth,"S. cerevisiae deletion strains, locus YDR162C, strain NBP2, hits give low values",1.03
same,normalized growth,"S. cerevisiae deletion strains, locus YDR318W, strain mcm21, hits give low values",1.02
same,normalized growth,"S. cerevisiae deletion strains, locus YDR388W, hits give low values",1.02
same,normalized growth,"S. cerevisiae deletion strains, locus YDR502C, strain sam2, hits give low values",1.02
same,normalized growth,"S. cerevisiae deletion strains, locus YER110C, hits give low values",1.02
same,normalized growth,"S. cerevisiae deletion strains, locus YER155C, strain BEM2, hits give low values",1.04
same,normalized growth,"S. cerevisiae deletion strains, locus YER167W, strain BCK2, hits give low values",1.01
same,normalized growth,"S. cerevisiae deletion strains, locus YGL078C, strain dbp3, hits give low values",1.01
same,normalized growth,"S. cerevisiae deletion strains, locus YGL086W, strain mad1, hits give low values",1.01
same,normalized growth,"S. cerevisiae deletion strains, locus YGL248W, strain PDE1, hits give low values",1.03
same,normalized growth,"S. cerevisiae deletion strains, locus YGR135W, strain pre9, hits give low values",1.06
same,normalized growth,"S. cerevisiae deletion strains, locus YGR229C, strain SMI1, hits give low values",1.3 [resistant] (active)
same,normalized growth,"S. cerevisiae deletion strains, locus YGR252W, strain gcn5, hits give low values",1.08
same,normalized growth,"S. cerevisiae deletion strains, locus YHR079C, strain IRE1 (second series), hits give low values",1.02
same,normalized growth,"S. cerevisiae deletion strains, locus YHR094C, strain hxt1, hits give low values",1.03
same,normalized growth,"S. cerevisiae deletion strains, locus YHR129C, strain ARP1, hits give low values",1.02
same,normalized growth,"S. cerevisiae deletion strains, locus YHR200W, strain rpn10, hits give low values",1.02
same,normalized growth,"S. cerevisiae deletion strains, locus YIL066C, strain RNR3, hits give low values",1
same,normalized growth,"S. cerevisiae deletion strains, locus YIL073C, strain SPO22, hits give low values",1.28
same,normalized growth,"S. cerevisiae deletion strains, locus YIL125W, strain kgd1, hits give low values",1
same,normalized growth,"S. cerevisiae deletion strains, locus YIR030C, strain dcg1, hits give low values",1.02
same,normalized growth,"S. cerevisiae deletion strains, locus YJL095W, strain BCK1, hits give low values",1.05
same,normalized growth,"S. cerevisiae deletion strains, locus YJL134W, strain LCB3, hits give low values",1.01
same,normalized growth,"S. cerevisiae deletion strains, locus YJL168C, strain set2, hits give low values",1.03
same,normalized growth,"S. cerevisiae deletion strains, locus YJL187C, strain SWE1 (second series), hits give low values",1.01
same,normalized growth,"S. cerevisiae deletion strains, locus YKL009W, strain mrt4, hits give low values",1.04
same,normalized growth,"S. cerevisiae deletion strains, locus YKL068W, hits give low values",1.01
same,normalized growth,"S. cerevisiae deletion strains, locus YKL085W, strain MDH1 (second series), hits give low values",1.01
same,normalized growth,"S. cerevisiae deletion strains, locus YKL085W, strain MDH1, hits give low values",1.01
same,normalized growth,"S. cerevisiae deletion strains, locus YKL190W, strain CNB1, hits give low values",1
same,normalized growth,"S. cerevisiae deletion strains, locus YKR001C, strain vps1, hits give low values",0.724 (active)
same,normalized growth,"S. cerevisiae deletion strains, locus YLR039C, strain RIC1, hits give low values",0.992
same,normalized growth,"S. cerevisiae deletion strains, locus YLR058C, strain SHM2, hits give low values",1.01
same,normalized growth,"S. cerevisiae deletion strains, locus YLR102C, strain apc9, hits give low values",1.02
same,normalized growth,"S. cerevisiae deletion strains, locus YLR262C, strain YPT6, hits give low values",0.991
same,normalized growth,"S. cerevisiae deletion strains, locus YLR268W, strain sec22, hits give low values",1.02
same,normalized growth,"S. cerevisiae deletion strains, locus YLR342W, strain FKS1 (second series), hits give low values",0.961
same,normalized growth,"S. cerevisiae deletion strains, locus YLR371W, strain rom2, hits give low values",1.03
same,normalized growth,"S. cerevisiae deletion strains, locus YLR418C, strain cdc73, hits give low values",1.13
same,normalized growth,"S. cerevisiae deletion strains, locus YML016C, strain PPZ1, hits give low values",0.996
same,normalized growth,"S. cerevisiae deletion strains, locus YML032C, strain rad52, hits give low values",0.998
same,normalized growth,"S. cerevisiae deletion strains, locus YML124C, strain tub3, hits give low values",1.02
same,normalized growth,"S. cerevisiae deletion strains, locus YMR078C, strain ctf18, hits give low values",1.02
same,normalized growth,"S. cerevisiae deletion strains, locus YMR223W, strain ubp8, hits give low values",1.01
same,normalized growth,"S. cerevisiae deletion strains, locus YMR307W, strain GAS1, hits give low values",1.18
same,normalized growth,"S. cerevisiae deletion strains, locus YNL067W, strain RPL9B, hits give low values",1.01
same,normalized growth,"S. cerevisiae deletion strains, locus YNL153C, strain GIM3, hits give low values",1.04
same,normalized growth,"S. cerevisiae deletion strains, locus YNL233W, strain BNI4, hits give low values",1.06
same,normalized growth,"S. cerevisiae deletion strains, locus YNL250W, strain rad50, hits give low values",1.05
same,normalized growth,"S. cerevisiae deletion strains, locus YNL271C, strain bni1, hits give low values",1.01
same,normalized growth,"S. cerevisiae deletion strains, locus YNL298W, strain CLA4, hits give low values",1
same,normalized growth,"S. cerevisiae deletion strains, locus YNL307C, strain MCK1, hits give low values",1.03
same,normalized growth,"S. cerevisiae deletion strains, locus YNR052C, strain pop2, hits give low values",1.04
same,normalized growth,"S. cerevisiae deletion strains, locus YOL012C, strain htz1",0.98
same,normalized growth,"S. cerevisiae deletion strains, locus YOL147C, strain pex11, hits give low values",1.01
same,normalized growth,"S. cerevisiae deletion strains, locus YOR061W, strain CKA2, hits give low values",1
same,normalized growth,"S. cerevisiae deletion strains, locus YOR069W, strain VPS5, hits give low values",1.01
same,normalized growth,"S. cerevisiae deletion strains, locus YOR136W, strain idh2, hits give low values",1.06
same,normalized growth,"S. cerevisiae deletion strains, locus YOR144C, strain elg1, hits give low values",1.01
same,normalized growth,"S. cerevisiae deletion strains, locus YOR184W, strain ser1, hits give low values",0.99
same,normalized growth,"S. cerevisiae deletion strains, locus YOR316C, strain cot1, hits give low values",1.02
same,normalized growth,"S. cerevisiae deletion strains, locus YPR119W, strain clb2, hits give low values",1.02
same,normalized growth,"S. cerevisiae deletion strains, locus YPR141C, strain kar3, hits give low values",1
same,normalized growth,"S. cerevisiae deletion strains, locus YPR163C, strain tif3, hits give low values",1.03
same,normalized growth,"S. cerevisiae deletion strains, locus YPR167C, strain met16, hits give low values",1.01
same,normalized growth,"S. cerevisiae deletion strains, strain wtn01, hits give low values",0.989
same,normalized growth,"S. cerevisiae strains, strain wild type, hits give low values",1.02
